Compound activity as filed in PubChem BioAssay.
ALOX12 inhib: 12-hLO (ALOX12) enzyme inhibition | P18054 | purified 12-hLO, xylenol orange hydroperoxide absorbance | Potency, µM (titrated, usually from 57.1 µM), for the others: top-dose activity change, negative = inhibition, usual class: inhibitors | hit rate 0.12% among 150,000 | AID 1452; further: potency means the concentration at half of the fitted maximal effect; on the % scale 0 is the no-effect control and ±100 the full control effect; nearly all actives have a fitted effect of over 55% in size
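150 nM 12hLO, 25 mM Hepes pH 7.0 + 0.01% Triton X-100; cpd preinc 15 min RT; 40 uM arachidonic acid, 30 min RT; Fe-XO 30 min; A573/A405 ratio as read-out.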
NPSR antagonist: blocks cAMP signaling of the human neuropeptide S receptor; Q6W5P4; CHO-NPSR cells, cAMP TR-FRET, antagonist mode; Potency, µM (titrated, usually from 38.3 µM), inactives show at the highest dose activity change, negative = inhibition, actives largely listed as inhibitors; hit rate 1% among 220,000; AID 1461; further: potency means the concentration at half of the fitted maximal effect; on the % scale 0 is the no-effect control and ±100 the full control effect; nearly all actives have a fitted effect of over 50% in size
Target sequence (Q6W5P4 whole entry, looked up): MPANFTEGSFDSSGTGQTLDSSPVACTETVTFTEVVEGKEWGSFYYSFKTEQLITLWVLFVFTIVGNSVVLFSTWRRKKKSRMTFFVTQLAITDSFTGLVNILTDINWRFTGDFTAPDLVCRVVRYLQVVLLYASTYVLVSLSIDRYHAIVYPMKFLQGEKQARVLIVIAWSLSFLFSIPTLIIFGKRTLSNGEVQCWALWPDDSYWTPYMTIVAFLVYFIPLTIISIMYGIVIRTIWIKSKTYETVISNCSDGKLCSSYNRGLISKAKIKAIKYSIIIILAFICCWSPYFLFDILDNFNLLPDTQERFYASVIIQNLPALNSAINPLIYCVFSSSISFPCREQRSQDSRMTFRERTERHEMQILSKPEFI
IMPase inh: cell-permeable inhibitors of inositol monophosphatase (IMPase) | P97697 | CHO-M1 cells, IP1 accumulation, HTRF TR-FRET ratio | inhibition (IP1 accumulation), % at 46.1 µM | 120,000 tested, under 10 active | AID 901; active means well fitted curve in the direction sought with a large enough effect in the signal ratio, not every such curve was filed as active; inconclusive means small, poorly fitted or top-dose-only effect, or a change in a side signal; inactive means no such curve, though single readings can be large or run the other way; the % refers to the signal ratio;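 further: cells stimulated with carbachol in lithium chloride buffer; plate controls were DMSO basal wells for no effect and reference inhibitor wells for full effect; higher means more IMPase inhibition seen as more IP1 and lower FRET ratio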
Target sequence (P97697 whole entry, looked up): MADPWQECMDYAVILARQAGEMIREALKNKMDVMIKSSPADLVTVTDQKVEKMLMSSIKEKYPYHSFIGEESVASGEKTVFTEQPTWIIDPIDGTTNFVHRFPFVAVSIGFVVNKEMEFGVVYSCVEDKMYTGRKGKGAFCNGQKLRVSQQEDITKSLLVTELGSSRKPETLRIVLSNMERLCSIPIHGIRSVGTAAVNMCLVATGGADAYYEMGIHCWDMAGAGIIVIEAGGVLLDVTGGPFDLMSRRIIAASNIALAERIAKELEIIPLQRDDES
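Seeded CHO-M1 cells were dosed with compound at up to 46 uM, stimulated with carbachol for 30 min, then lysed in IP-One detection reagents. Higher IP1 lowers the TR-FRET signal.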
PNC assembly inh: inhibitors of perinucleolar compartment assembly | PC3M PTB-GFP, PNC prevalence imaging, 16 h; stronger effect = lower value | activity change (PNC), negative = inhibition, % at 10 µM | hit rate 3.1% among 140,000;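 active means readout at or below -70, meaning at least 70% loss of cells showing the perinucleolar compartment, a nuclear body marking cancer cells; inconclusive means readout between -30 and a set limit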;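 further: plate controls were DMSO wells for no effect and camptothecin positive control wells for full effect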
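PC3M cells stably expressing PTB-GFP, 750–1000 cells/well, treated 16 h at 37 °C with compound (23 nl of library stock), in duplicate. After paraformaldehyde fixation and Hoechst stain, imaged at 20x; PNC prevalence scored by image analysis.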
HTT aggregate: inhibitors of mutant huntingtin aggregate formation in PC12 cells | PC12 HttQ103-GFP aggregates, Acumen cytometry, 40 h | Potency, µM (highest dose often 46.1 µM), inactives show at the highest dose activity change, negative = inhibition, usual class: inhibitors | hit rate 1.1% among 220,000; further: potency means the concentration at half of the fitted maximal effect; on the % scale 0 is the no-effect control and ±100 the full control effect; nearly all actives have a fitted effect of over 60% in size
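Ecdysone-promoter PC12 model expressing HTT exon 1 Q103 fused to GFP, induced by tebufenozide at 100 nM final. Compounds titrated; aggregates sized 1–25 µm scored on a 488 nm laser cytometer.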
HTT cytoprotect: Huntington cell model cytoprotection by ATP luminescence. PC12 HTT-Q103 induced, cytoprotection, ATP luminescence, 40 h. Potency, µM (series often up to 56.4 µM), for the others: cytoprotection (ATP increase), most hits filed as activators. hit rate 0.14% among 230,000; further: potency means the concentration at half of the fitted maximal effect; % of control where 0% means no effect; nearly all actives have a fitted effect of over 45% in size
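Readout: ATPlite luminescence (ATP level). Model: stable PC12, inducible Htt exon1 Q103-GFP. Inducer: tebufenozide, 100 nM final. Compounds: dose series. No G418 in medium.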
Numbers without * were called inactive; ? = inconclusive; · = no result shown; [ ] = another dose, or the depositor's remark. A selection: hits, their analogues and other compounds. The true share with any hit is near 3.3%. Unless noted, the call rests on the fitted dose curve; in most records, active means well fitted curve in the direction sought with a large enough effect; inconclusive means small, poorly fitted or top-dose-only effect, or another doubt; inactive means no such curve, though single readings can be large; an effect the other way counts as inactive or inconclusive.

SMILES	ALOX12 inhib	NPSR antagonist	IMPase inh	PNC assembly inh	HTT aggregate	HTT cytoprotect
c1csc(C2=Nn3c(nnc3-c3ccncc3)SC2)c1	-1%	-12%[46.1 µM]	5	?	·	25µM*
COC(=O)N[C@H](C[N+](=O)[O-])C(C)(C)C	·	·	·	·	·	9%
O=C(Nc1nc(COc2ccccc2)cs1)C12CC3CC(CC(C3)C1)C2	1%	-8%[46.1 µM]	4	-20	11µM*	-125%
O=[N+]([O-])c1ccc(/C=N/n2cnc3ccccc32)s1	-1%	-13%	·	29	16µM*	·
CC(=O)NCCNC(=O)c1ccc(CSc2ccc(Cl)cc2)cc1	·	6%	·	·	5%	-46%
COc1ccc(N2CSC3=C(C#N)C(c4cc(OC)ccc4OC)CC(=O)N3C2)c(OC)c1 (stereo not drawn)	?	6%[46.1 µM]	-1	1	-6%	-27%
Cc1csc2c(N3CCN(C(=O)c4ccc(C(C)(C)C)cc4)CC3)ncnc12	·	22%	·	·	27%[9.22 µM]	18%[10 µM]
COc1ccccc1CNC(=O)C1CC(=O)N(c2ccc(C)c(C)c2)C1 (stereo not drawn)	0%	-9%[46.1 µM]	-6	-81*	17%	-11%[0.074 µM]
COC(=O)C1=NNC(C(=O)c2ccco2)C1c1ccc(OC)cc1 (stereo not drawn)	·	9%	·	·	8%	6%
COc1cccc(CNc2ccc(F)c(Cl)c2)c1O	-3%	10µM*	3	11	6%	-1%[0.074 µM]
COc1ccc([C@@H]2CC(=O)c3c(O)cc(O[C@H]4O[C@@H](CO[C@H]5O[C@@H](C)[C@@H](O)[C@@H](O)[C@@H]5O)[C@@H](O)[C@@H](O)[C@@H]4O)cc3O2)cc1O	1%[25.6 µM]	·	-8[20.6 µM]	·	-7%[20.6 µM]	-7%[17.1 µM]
Fc1ccc(-n2nnc(-c3cccnc3)n2)cc1	·	-10%	·	·	8%[9.22 µM]	-7%[10 µM]
Cc1ccccc1NC(=O)CNC(=O)c1ccc(C(F)(F)F)cc1	-3%	9%	·	8	6%	15%[10 µM]
O=C(NC(NNc1ccc([N+](=O)[O-])cc1)(C(F)(F)F)C(F)(F)F)c1ccc(Cl)cc1	?	?	12	-82*	?	-37%
O=C(CSCc1ccc(Cl)cc1)NN=C1CCCCCC1	-2%	15%	·	-93*	4%	15%[10 µM]
C=C(C)[C@]12C[C@@H](C)[C@@]34OC(Cc5ccccc5)(O[C@@H]1[C@@H]3C=C(COC(=O)Cc1cc(OC)c(O)cc1I)C[C@]1(O)C(=O)C(C)=C[C@@H]41)O2	0%[0.00818 µM]	·	·	·	·	·
Cc1csc(SCc2ccccc2C(=O)O)n1	-3%	1%[46.1 µM]	7	-17	7%	1%[10 µM]
CCCCNc1c2c(nc3c(-c4ccccc4)c(C)nn13)CCC2	13%	10µM*	3	-9	-8%[9.22 µM]	-6%
COc1cccc(/C=N/NC(=O)c2csc(-n3nc(C)cc3C(F)(F)F)n2)c1	2%	0%[46.1 µM]	8	-90*	-15%	2%[10 µM]
COc1cc(-c2nc3c(c(C)nn3-c3ccccc3)c3cc(OC)c(OC)cc23)ccc1O	-5%	-18%[46.1 µM]	4	-109*	2%	-17%
O=C(CN1CCC(O)(c2ccc3c(c2)OCO3)CC1)OC1CCCCC1	0%	-9%[46.1 µM]	-8	-84*	-28%	-1%[10 µM]
COc1ccc(-c2coc3cc4oc(=O)cc(-c5ccccc5)c4cc23)cc1F	4%	-2%[46.1 µM]	6	-111*	-4%	-73%[10 µM]
CNC(=S)N1N=C(c2ccc(C)cc2)CC1c1ccc(OC)cc1 (stereo not drawn)	?	-16%[46.1 µM]	-2	-16	-19%	-22%
O=C(c1ccc(COc2ccc(F)cc2)o1)n1cccn1	0%	-7%[46.1 µM]	-6	43	1%	36%
Clc1cc2c(c(Cn3cnc4ccccc43)c1)OCOC2	2%	-4%[46.1 µM]	-9	-100*	-12%	-4%[10 µM]
SMILES	ALOX12 inhib	NPSR antagonist	IMPase inh	PNC assembly inh	HTT aggregate	HTT cytoprotect
CCCCOc1ccccc1NC(=O)Cn1c(-c2nonc2N)nc2ccccc21	2%	-7%[46.1 µM]	5	-95*	-4%	-6%[10 µM]
CCCCCCCC1=CC2=C(Cl)C(=O)C(C)(OC(C)=O)C(=O)C2=CO1 (stereo not drawn)	·	·	·	·	·	-73%
Cc1ccc(-c2nc3ccccc3o2)cc1NC(=O)Cc1ccc(Cl)cc1	·	·	-10	·	·	·
CCCn1c(CN(C)Cc2ccccc2)nc2c1c(=O)n(C)c(=O)n2C	1%	6%[46.1 µM]	-8	-22	22µM*	10%[10 µM]
COCCNC(=O)[C@H](C)/C=C(\c1cccnc1)C(NC(=O)OCc1ccccc1)c1ccc(C(=O)OC)cc1 (stereo partly drawn)	-4%	·	·	·	·	-10%
O=C(NCCc1ccncc1)Nc1ccc(Cl)c(Cl)c1	·	-6%	·	·	-6%	·
COc1ccc(-c2nc(-c3ccccc3)c(NC(C)C)o2)cc1	-1%	·	·	·	·	-23%
CN(C)c1ncc2nc(-c3cc(F)cc(F)c3)c(=O)n(Cc3cccs3)c2n1	-4%	·	·	·	·	-47%
CC(=O)N1CCN(C2=NC(=O)C(=C3CCCCC3)S2)CC1	-1%	-10%[46.1 µM]	2	-100*	1%	-1%[10 µM]
O=P(O)(O)CP(=O)(O)O	-13%	-7%[46.1 µM]	-1	-100*	-4%	-1%[10 µM]
CCOc1cc2[nH]c(=O)n(CCCCC(=O)N3CCCCCC3)c(=O)c2cc1OCC	1%	-4%[46.1 µM]	-4	-100*	4%	-2%[10 µM]
N#Cc1c(NC(=O)c2ccccc2)sc2c1CCCCC2	-1%	-24%[46.1 µM]	17	36	12%	-20%[10 µM]
C[C@@H](C(=O)O)c1ccc(N2Cc3ccccc3C2=O)cc1	-3%[25.6 µM]	·	-1[20.6 µM]	·	·	-58%[40.3 µM]
CSc1nc2cc(Oc3cccc(Cl)c3Cl)c(Cl)cc2[nH]1	·	13µM*	·	·	-4%	-30%
Cc1cc(=O)oc2cc(OCC(=O)NCc3ccco3)ccc12	5%	10%[46.1 µM]	-6	-100*	-3%	14%[10 µM]
COc1ccc(NC(=O)/C=N/O)cc1	·	12%	·	·	6%	-3%
CCc1ccc(NS(=O)(=O)c2ccc3[nH]cc(C(=O)N(C)Cc4ccco4)c(=O)c3c2)cc1	?	-4%[46.1 µM]	-3	-114*	0.1µM*	-7%
NC(=O)COC(=O)c1oc2ccccc2c1CSc1ccc(Cl)cc1	-1%	29%	·	-21	11µM*	32%[10 µM]
C=C1N[C@]2(C(=O)COC(C)=O)[C@@H](C[C@H]3[C@@H]4CCC5=CC(=O)C=C[C@]5(C)[C@H]4[C@@H](O)C[C@@]32C)O1	·	·	·	·	26%	4%
COc1cc([C@@H](O)CO)ccc1OS(=O)(=O)O	-2%	·	10	·	·	4%[1.9 µM]
CCOc1ccc(-c2[nH]ncc2-c2csc(C)n2)c(O)c1	-1%	-8%[46.1 µM]	1	-14	?	-27%[10 µM]
CC(=O)NC1(c2ccc(F)cc2)CCN(C(=O)Nc2ccc(F)cc2F)CC1	-3%	-4%[46.1 µM]	0	26	3.2µM*	-97%[10 µM]
C1CCN2C[C@@H]3C[C@@H](CN4CCCC[C@H]34)[C@H]2C1	0%[25.6 µM]	·	-2[20.6 µM]	·	3%[20.6 µM]	21%
